From ChEMBL document CHEMBL3988442, “University of Dundee, Small-Polar-MMV Screening Library” (2021)
Hit rate of the full screen: of about 38,000 compounds, about 1,200 (3.2%) showed an effect of 50% or more. The median lay at about -58%. Many of the other results were omitted from the sample, so strong results are more common in it than they were.

What follows are compounds tested on Plasmodium falciparum (assay: Calibr Malaria Delayed Death Assay SOP). Conditions: concentration 4.99e-06 (unit not given; other assays of the set use mol/L).
Assay type: functional, organism-based
Design: scale not given: in the data most compounds retested in dose-response had high values

SMILES	Percent Effect [%]
CC(=O)Nc1nc(C2CCN(C(=O)c3ccncc3)CC2)cs1	10.73
COc1cc(CNC(C)c2ccc(F)c(F)c2)cc2c1OCCO2.O=C(O)C(=O)O (configuration not stated)	-10.9
O=C(O)C1CCN(C(=O)CCn2ccc3cc(Br)ccc32)CC1	-107.6
CCS(=O)(=O)NCCNCc1ccc(Cl)c2cccnc12	60.34
O=C(Nc1ccc(=O)n(Cc2ccccc2Cl)c1)C1CC1	-14.36
Cc1ccc(CN2CC[C@H]3OCC[C@@]3(C(=O)N3CCCO3)C2)o1.O=C(O)C(F)(F)F	-80.01
Cc1c(C(C)NCC2CCCC2)cnn1-c1ccc(F)cc1F (configuration not stated)	70.86
Cc1csc([C@H]2C[C@H]3CN(Cc4cc(C)on4)CC[C@@H]3O2)n1.O=C(O)C(F)(F)F	-119
Cc1nc2c(c(N(C)CC3Cc4ccccc4CN3C)n1)CCNCC2 (configuration not stated)	41.97
CCN1CC2(CCC1=O)CCN(Cc1cccc(C#N)c1)CC2	-206
CSCCC(CO)NC(=O)c1ccc2[nH]/c(=N\S(C)(=O)=O)sc2c1 (configuration not stated)	-143.2
CC(CNC1CCN(c2ccccn2)CC1)Oc1ccc(F)cc1 (configuration not stated)	47.69
CC(O)CN1CCC(CNCc2cccc(C(N)=O)c2)CC1 (configuration not stated)	-77.28
Cc1ccc(C)c(OCCN(C)C(=O)CCc2cn[nH]c2)c1	-90.4
Clc1ccc(C2(NCc3noc(C4CC4)n3)CCCC2)cc1	66.68
CC(=O)N1CCC(Oc2ccc(Cl)cc2C(=O)N2CCCO2)CC1	-31.72
O=C(CCCc1ccc(Cl)cc1)N1CCC(c2nnc[nH]2)CC1	-167.6
Cc1cnn(CCNCc2ccc(F)cc2Cl)c1	-82.03
c1cc(CN2CCOCC3(CCN(C4CCOCC4)C3)C2)ccn1 (configuration not stated)	-42.35
CCCc1nc(N2CCCC(CCOC)C2)c2cnn(C)c2n1 (configuration not stated)	-84.44
O=C(O)C(F)(F)F.O=C(c1ccccn1)N1C[C@H]2CCC[C@@]2(COCC2CCOCC2)C1	-43.42
CCN1CCN(C2CCN(Cc3ncc(C(C)(C)C)o3)CC2)C1=O	51.71
Cn1cc(C[C@H]2[C@H](O)CCN2Cc2ccc3c(c2)OCO3)cn1	-152.7
CN1[C@H](Cn2cncn2)C[C@@H]2CN(Cc3ccsc3)CC[C@@H]21.O=C(O)C(F)(F)F.O=C(O)C(F)(F)F	35.13
Cc1csc(N2CCCN(C(=O)Cc3ccc(C)s3)CC2)n1	-98.4
CCCS(=O)(=O)NCCc1ncc(CC)s1	-128.9

SMILES	Percent Effect [%]
CNC(=O)c1cnc2c(C)csc2c1	-145.8
O=C(c1ccc(-n2cnnc2)cc1)N1CCC(Nc2cccnn2)CC1	-15.7
CCc1nc(C)sc1CN1CC[C@@](O)(C2CC2)[C@H](C)C1	-41.51
Cc1ccc(C(=O)O)cc1CNC(=O)CN1CC[C@](C)(O)C(C)(C)C1	-2.954
O=C(NCCCO)c1cc(-c2cc[nH]n2)n2ccccc12.O=C(O)C(F)(F)F	-31.15
CCCOC1Sc2nnc(C)n2N=C1c1ccccc1 (configuration not stated)	-105.9
c1ccc(C2(NCC3CNc4ccnn4C3)CCC2)cc1 (configuration not stated)	13.04
COc1ccc(CN2CC[C@@H](O)[C@@H]2Cc2ccccc2)cc1.O=C(O)C(F)(F)F	80.27
Cn1cccc1C(CNC(=O)COc1ccc(Cl)cc1Cl)N1CCCC1 (configuration not stated)	74.07
O=C(O)C(F)(F)F.O=S(=O)(c1cccs1)N1Cc2nc(CN3CCCCC3)oc2C1	-52.21
CC(C)Cc1cc(C(=O)NCC2CCCN(Cc3ccco3)C2)on1 (configuration not stated)	-23.35
CC(C)(C)c1oc(C(N)=O)cc1CN1CCCCC(N)C1 (configuration not stated)	3.928
NC(=O)C1CCN(c2ncccc2C(=O)N2CCc3ccccc32)C1 (configuration not stated)	-5.535
c1cc(-c2cnccn2)cc(-c2ccn(CCN3CCCCC3)n2)c1	41.47
Cn1cnnc1C1CCCN1C(=O)Nc1cccc(OC(F)F)c1 (configuration not stated)	-73.45
Cc1cccc(N2CCN(CCCNC(=O)c3cn[nH]c3C)CC2)c1	-117.5
COCC(O)CN1CCC(=O)N(CC(=O)C(C)(C)C)Cc2ccccc21 (configuration not stated)	3.723
COc1ccc(-n2cc(CNC(=O)c3cscn3)nn2)cc1	-125.4
COc1cc(C(=O)NS(=O)(=O)c2cc(Cl)sc2Cl)ccc1OC(F)F	-57.9
CCc1ccc(S(=O)(=O)N2Cc3c(CN(C)C)nn(C)c3C2)cc1.O=C(O)C(F)(F)F	62.16
CCN(CC)CCNS(=O)(=O)c1cccc(CSC)c1	83.08
O=C(Cn1ccc2sccc2c1=O)NCCC1=CCCCC1	-67.23
CSc1nccn1-c1cccc(C(=O)NCCN2CCS(=O)(=O)CC2)c1	-149.1
CCn1cc(CNC(=O)CCc2nnc(-c3ccc(C)s3)o2)cn1	-44.03
O=C(c1cc(F)cc(Cl)c1)N1C[C@@H]2CC[C@H](C1)N(Cc1ccccc1)C2	-134.7
O=C1CCc2cc(-c3csc(CCN4CCOC4=O)n3)c(F)cc2N1	10.62
